Measurements taken from PubChem BioAssay (NCI).
About 79,000 compounds went through this panel and 15% of them were active in at least one assay; those are over-represented in the sample as a whole. A number with no mark means an inactive call. Calls of active or inactive are those of the source. No stated cut-off is given here; in the data, active means growth inhibition above about 70%; inactive means the rest.

Columns and labels:
[1] = NCI Yeast Anticancer Drug Screen. Data for the rad50 strain (AID 155);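 further: 0% = growth of vehicle-only cultures of the same strain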; settings: S. cerevisiae rad50 strain growth inhibition, hits give high values
How it was run: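 Growth of the mutant yeast was measured after compound exposure and referenced to vehicle-treated cultures.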

[2] = NCI Yeast Anticancer Drug Screen. Data for the mec2-1 strain (AID 157); settings: S. cerevisiae mec2-1 strain, hits give high values
How it was run: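 Yeast mec2-1 mutant treated with compound. Readout: growth inhibition vs vehicle controls.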

[3] = NCI Yeast Anticancer Drug Screen. Data for the sgs1 mgt1 strain (AID 161);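 further: 0% = growth of cultures given vehicle only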; settings: S. cerevisiae sgs1 mgt1 strain, hits give high values
How it was run: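 Test agents were incubated with a DNA-repair-mutant yeast strain. Growth was then read and compared against vehicle-treated controls.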

[4] = NCI Yeast Anticancer Drug Screen. Data for the cln2 rad14 strain (AID 165);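 further: 0% = growth equal to vehicle treated cultures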; settings: S. cerevisiae cln2 rad14 strain, hits give high values
How it was run: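 cln2 rad14 yeast strain; compound exposure; growth inhibition read vs vehicle controls.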

[5] = NCI Yeast Anticancer Drug Screen. Data for the bub3 strain (AID 167); settings: S. cerevisiae bub3 mutant strain, hits give high values
How it was run: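 Whole-cell yeast assay. The mutant strain was incubated with compounds, and growth inhibition was determined by comparison with vehicle-treated cells.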

[6] = NCI Yeast Anticancer Drug Screen. Data for the mlh1 rad18 strain (AID 175); settings: S. cerevisiae mlh1 rad18 strain growth inhibition, hits give high values
How it was run: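 Yeast w/ defined DNA-repair lesions; compound exposure; growth vs vehicle controls → % inhibition.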

[7] = at 5.0 µM (retest, dose inferred, filed as 0.5)
[8] = at 50.0 µM (retest, dose inferred, filed as 5.0)

| Structure (SMILES) | growth inhibition [1, 7] [%] | growth inhibition [1, 8] | growth inhibition ([1]; at 50.0 µM) | growth inhibition [2, 7] [%] | growth inhibition [2, 8] | growth inhibition ([2]; at 50.0 µM) | growth inhibition [3, 7] [%] | growth inhibition [3, 8] | growth inhibition ([3]; at 50.0 µM) | growth inhibition [4, 7] [%] | growth inhibition [4, 8] | growth inhibition ([4]; at 50.0 µM) | growth inhibition [5, 7] | growth inhibition [5, 8] | growth inhibition ([5]; at 50.0 µM) | growth inhibition [6, 7] [%] | growth inhibition [6, 8] | growth inhibition ([6]; at 50.0 µM) |
| --- | --- | --- | --- | --- | --- | --- | --- | --- | --- | --- | --- | --- | --- | --- | --- | --- | --- | --- |
| c1ccc(CCc2c[nH]c3ccccc23)cc1 | -7 | -1% | 59.6% | 0 | 0% | 27.5% | -7 | 12% | 72.5% (active) | -52 | -2% | 5.9% | -14% | 41% | 87.5% (active) | -8 | 43% | 49% |
| CCOC(=O)c1c(C)[nH]c(C(c2ccccc2)c2[nH]c(C)c(C(=O)OCC)c2C)c1C | -2 | 65% | 44% | -4 | 64% | 43.4% | 7 | 69% | 66.5% | 0 | 86% (active) | 75.2% (active) | -5% | 80% (active) | 46.2% | 5 | 74% (active) | 48.8% |
| N#CSCc1ccc(CSC#N)c(Cl)c1 | 10 | 93% (active) | 59.7% | 0 | 91% (active) | 40.4% | 18 | 91% (active) | 41% | 4 | 88% (active) | 60.8% | 11% | 98% (active) | 39.1% | 4 | 96% (active) | 93.3% (active) |
| CCC[CH2][Sn]([CH2]CCC)([O]C(=O)C(OC(C)=O)c1ccccc1)[O]C(=O)C(OC(C)=O)c1ccccc1 (configuration not stated) | 52 | 98% (active) | 98.5% (active) | 43 | 98% (active) | 97.8% (active) | 45 | 97% (active) | 98.5% (active) | 31 | 97% (active) | 96.4% (active) | 71% (active) | 97% (active) | 98% (active) | 60 | 98% (active) | 98.5% (active) |
| Cc1ccc2nc(-[n+]3cc4ccccc4cc3C)ccc2c1 | 9 | 99% (active) | 89% (active) | 1 | 100% (active) | 87.6% (active) | 3 | 99% (active) | 89.3% (active) | -1 | 83% (active) | 17.2% | 1% | 100% (active) | 87.7% (active) | 5 | 98% (active) | 87.3% (active) |
| OCC(O)C(OC1OC(CO)C(O)C(O)C1O)C(O)C(/C=N/Nc1ccc(Br)cc1)=N/Nc1ccc(Br)cc1 (configuration not stated) | -3 | 98% (active) | 99.3% (active) | -11 | 98% (active) | 98.5% (active) | 2 | 99% (active) | 98.5% (active) | -41 | 99% (active) | 98.9% (active) | 23% | 99% (active) | 97.9% (active) | 13 | 98% (active) | 98.5% (active) |
| N#CC1C(=O)SC2c3ccccc3C(=O)c3ccccc3C12 (configuration not stated) | -3 | 51% | 63.8% | -28 | -4% | 0.05% | -6 | 5% | 38% | 6 | 36% | 42.6% | -8% | 27% | 32.8% | -8 | 58% | 69.8% |
| Cc1ccc2c(c1)CC1(C2)Cc2ccc(C)cc2C1=O (configuration not stated) | 6 | 73% (active) | 25.4% | -20 | 85% (active) | 17.6% | -28 | 75% (active) | 54.3% | 29 | 39% | 21.4% | -5% | 88% (active) | 64.8% | 5 | 65% | 44.1% |
| CS/C(N)=N/NC(=O)CCC(=O)Nc1cc(Cl)c(Cl)cc1Cl | 3 | 16% | 24.7% | 9 | -2% | 3% | 6 | 16% | -10.2% | 13 | 13% | 15% | 4% | 4% | -0.85% | 5 | 3% | 19.5% |
| O=C1C=CC2=Nc3ccccc3CCC2=C1 | -151 | 95% (active) | 90% (active) | -57 | 95% (active) | 99% (active) | -63 | 95% (active) | 87.7% (active) | -52 | 86% (active) | 88.9% (active) | -67% | 97% (active) | 98.8% (active) | -115 | 97% (active) | 95.1% (active) |
| CN(C)c1ccc(C2ON=C(c3ccccc3)N2C23CC4CC(CC(C4)C2)C3)cc1 (configuration not stated) | 0 | 36% | -11.6% | -11 | 3% | -3.05% | -5 | 33% | -7.15% | 8 | 2% | 55.3% | 14% | 13% | -11.1% | 4 | 5% | -24% |
| CNC(=O)N/N=C/c1ccc([N+](=O)[O-])o1 | 12 | 40% | 65.2% | 4 | 22% | 38.6% | 7 | 29% | 70.3% (active) | 9 | 15% | 11.8% | 10% | 38% | 34% | 12 | 48% | 71.5% (active) |
| C=CCOc1ccc(N=NC(C#N)C#N)cc1 | 8 | 88% (active) | 98.6% (active) | 5 | 87% (active) | 98.3% (active) | 3 | 88% (active) | 52.7% | 0 | 90% (active) | 58% | -2% | 91% (active) | 97.8% (active) | 4 | 93% (active) | 54% |
| CC[N+]1=C(/C=C\c2cc(C)c3cccnc3c2O)C(C)(C)c2ccccc21 | 0 | 98% (active) | 53.9% | -2 | 98% (active) | 48.7% | -6 | 98% (active) | 48.1% | -4 | 98% (active) | 77% (active) | -5% | 98% (active) | 93.2% (active) | 0 | 97% (active) | 51.7% |
| Cn1c2ccccc2c2c(C#N)c(C#N)c([N+](=O)[O-])cc21 | 30 | 98% (active) | 97.2% (active) | 29 | 98% (active) | 78.5% (active) | 9 | 98% (active) | 75.2% (active) | 9 | 97% (active) | 42% | 27% | 98% (active) | 93.2% (active) | 26 | 98% (active) | 76.8% (active) |
| COc1ccc(C2SCC(=O)N2c2nncs2)cc1 (configuration not stated) | -1 | 5% | 50.1% | -3 | 1% | 3.55% | -1 | 3% | 9.5% | 2 | 7% | -8.95% | 4% | 12% | 21.7% | 2 | 5% | 13.8% |
| CC(CN(CC(=O)O)CC(=O)O)N(CC(=O)O)CC(=O)O.[Cl][Pd][Cl] (configuration not stated) | 27 | 89% (active) | 88.3% (active) | 7 | 87% (active) | 91.5% (active) | 40 | 92% (active) | 82% (active) | 14 | 81% (active) | 57.2% | 22% | 91% (active) | 86.4% (active) | 30 | 83% (active) | 90.7% (active) |
| Cc1c2cc(Cl)ccc2cc2c1ccc1ccccc12 | 12 | 5% | 96.7% (active) | -7 | 6% | 98.8% (active) | 2 | 14% | 99.2% (active) | -3 | 8% | 70.8% (active) | -6% | -4% | 96.5% (active) | -4 | 16% | 98.5% (active) |
| O=C(CCN1CCCC1)c1ccc(Oc2ccc(F)cc2)cc1 | 28 | 50% | 69.8% | 20 | 48% | 11.7% | 31 | 60% | 47.2% | 34 | 68% | 54.7% | 31% | 72% (active) | 49.4% | 30 | 56% | 63.4% |
